Assay results published in PubChem BioAssay AID1159580 (chemical genetic matrix, 2015).
In all, about 5,500 compounds went through this assay and about 2,000 (36%) were called active. Inconclusive results (about 18%) are left out. Rule as the data show it: active = normalized growth mostly below about 0.91 (no sharp cut-off); inconclusive = no clear call, values can overlap the other calls; inactive = mostly above about 0.92. This is one part of the list.

Assay: chemical genetic growth profiling, strain panel (AID 1159580);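 also: tested at 20 µM; growth read once vehicle control cultures reached saturation at 30 °C; 1 = growth at the plate median or of vehicle wells; lower values mean less growth of the strain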
Details: S. cerevisiae deletion strains, growth OD

Measured: normalized growth

COc1ccccc1-c1coc2cc(O)ccc2c1=O
inactive: locus YBR021W, strain FUR4, hits give low values 0.987 | locus YBR229C, strain ROT2, hits give low values 1.01 | locus YCL029C, strain bik1, hits give low values 1 | locus YDL035C, strain GPR1, hits give low values 0.983 | locus YDL074C, strain BRE1, hits give low values 1.02 | locus YDL101C, strain DUN1, hits give low values 0.995 | locus YDL134C, strain PPH21, hits give low values 0.963 | locus YDL185W, strain tfp1, hits give low values 0.999 | locus YDL192W, strain arf1, hits give low values 1 | locus YDR101C, strain arx1, hits give low values 0.996 | locus YDR162C, strain NBP2, hits give low values 0.986 | locus YDR318W, strain mcm21, hits give low values 1.01 | locus YDR388W, hits give low values 1.03 | locus YDR502C, strain sam2, hits give low values 1.02 | locus YEL061C, strain CIN8, hits give low values 1.02 | locus YER110C, hits give low values 1.02 | locus YER155C, strain BEM2, hits give low values 1.02 | locus YER167W, strain BCK2, hits give low values 1.03 | locus YGL078C, strain dbp3, hits give low values 1 | locus YGL086W, strain mad1, hits give low values 1.01 | locus YGL248W, strain PDE1, hits give low values 1.01 | locus YGR078C, strain PAC10, hits give low values 0.995 | locus YGR135W, strain pre9, hits give low values 0.999 | locus YGR252W, strain gcn5, hits give low values 0.88 | locus YHR030C, strain SLT2, hits give low values 1.02 | locus YHR079C, strain IRE1 (second series), hits give low values 1.02 | locus YHR094C, strain hxt1, hits give low values 1.02 | locus YHR129C, strain ARP1, hits give low values 1.03 | locus YHR200W, strain rpn10, hits give low values 1.03 | locus YIL066C, strain RNR3, hits give low values 1.01 | locus YIL073C, strain SPO22, hits give low values 1.05 | locus YIL125W, strain kgd1, hits give low values 1.02 | locus YIR030C, strain dcg1, hits give low values 1.01 | locus YJL095W, strain BCK1, hits give low values 1.04 | locus YJL134W, strain LCB3, hits give low values 1.02 | locus YJL168C, strain set2, hits give low values 1.02 | locus YJL187C, strain SWE1 (second series), hits give low values 0.998 | locus YJR043C, strain POL32, hits give low values 0.971 | locus YKL009W, strain mrt4, hits give low values 0.993 | locus YKL068W, hits give low values 1 | locus YKL085W, strain MDH1 (second series), hits give low values 1 | locus YKL085W, strain MDH1, hits give low values 1 | locus YKL190W, strain CNB1, hits give low values 1.02 | locus YKR001C, strain vps1, hits give low values 0.979 | locus YLR039C, strain RIC1, hits give low values 1.03 | locus YLR058C, strain SHM2, hits give low values 1.01 | locus YLR102C, strain apc9, hits give low values 1.01 | locus YLR262C, strain YPT6, hits give low values 0.991 | locus YLR268W, strain sec22, hits give low values 0.997 | locus YLR330W, strain CHS5, hits give low values 1.03 | locus YLR342W, strain FKS1 (second series), hits give low values 0.992 | locus YLR371W, strain rom2, hits give low values 1.02 | locus YLR418C, strain cdc73, hits give low values 0.969 | locus YML016C, strain PPZ1, hits give low values 1.04 | locus YML032C, strain rad52, hits give low values 1.02 | locus YML124C, strain tub3, hits give low values 1.01 | locus YMR078C, strain ctf18, hits give low values 1.01 | locus YMR223W, strain ubp8, hits give low values 0.999 | locus YMR263W, strain SAP30, hits give low values 1 | locus YMR307W, strain GAS1, hits give low values 0.909 | locus YNL067W, strain RPL9B, hits give low values 0.987 | locus YNL233W, strain BNI4, hits give low values 1.02 | locus YNL250W, strain rad50, hits give low values 1.02 | locus YNL271C, strain bni1, hits give low values 1.02 | locus YNL298W, strain CLA4, hits give low values 1 | locus YNL307C, strain MCK1, hits give low values 1.02 | locus YNR052C, strain pop2, hits give low values 1.01 | locus YOL006C, strain TOP1, hits give low values 1.08 | locus YOL012C, strain htz1 1.12 | locus YOL147C, strain pex11, hits give low values 1.01 | locus YOR061W, strain CKA2, hits give low values 1.01 | locus YOR069W, strain VPS5, hits give low values 1.02 | locus YOR136W, strain idh2, hits give low values 1.03 | locus YOR144C, strain elg1, hits give low values 0.999 | locus YOR184W, strain ser1, hits give low values 0.981 | locus YOR316C, strain cot1, hits give low values 1.03 | locus YPL055C, strain LGE1, hits give low values 1 | locus YPL241C, strain CIN2, hits give low values 0.996 | locus YPR119W, strain clb2, hits give low values 1 | locus YPR141C, strain kar3, hits give low values 1.01 | locus YPR163C, strain tif3, hits give low values 1.02 | locus YPR167C, strain met16, hits give low values 1.01 | strain wtn01, hits give low values 0.986
